PubChem BioAssay AID1159580 (chemical genetic matrix, 2015)
The whole screen tested about 5,500 compounds, of which about 2,000 (36%) were called active. Another 18% or so got no clear call; they are omitted. Cut-off read from the data, not from the text of the source: active = normalized growth mostly below about 0.91 (no sharp cut-off); inconclusive = no clear call, values can overlap the other calls; inactive = mostly above about 0.92. The list shows a part of the results.

Experiment: chemical genetic growth profiling, strain panel (AID 1159580);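 note: tested at 20 µM; growth read once vehicle control cultures reached saturation at 30 °C; 1 = growth at the plate median or of vehicle wells; lower values mean less growth of the strain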
Conditions: growth OD

Measured: normalized growth

CC(C)CC1C(=O)N2CCC[C@H]2C2(O)O[C@](NC(=O)C3C=C4c5cccc6[nH]c(Br)c(c56)C[C@H]4N(C)C3)(C(C)C)C(=O)N12 (stereo partly specified)
inactive: S. cerevisiae deletion strains, locus YKL009W, strain mrt4, stronger effect = lower value 0.983 | S. cerevisiae deletion strains, locus YKL068W, stronger effect = lower value 0.97 | S. cerevisiae deletion strains, locus YKL085W, strain MDH1 (second series), stronger effect = lower value 0.963 | S. cerevisiae deletion strains, locus YKL085W, strain MDH1, stronger effect = lower value 0.963 | S. cerevisiae deletion strains, locus YKL160W, strain elf1, stronger effect = lower value 0.993 | S. cerevisiae deletion strains, locus YKL190W, strain CNB1, stronger effect = lower value 0.979 | S. cerevisiae deletion strains, locus YKR001C, strain vps1, stronger effect = lower value 0.989 | S. cerevisiae deletion strains, locus YKR026C, strain gcn3, stronger effect = lower value 0.998 | S. cerevisiae deletion strains, locus YKR091W, strain srl3, stronger effect = lower value 0.979 | S. cerevisiae deletion strains, locus YLL001W, strain dnm1, stronger effect = lower value 0.988 | S. cerevisiae deletion strains, locus YLL026W, stronger effect = lower value 0.977 | S. cerevisiae deletion strains, locus YLL041C, strain sdh2, stronger effect = lower value 0.982 | S. cerevisiae deletion strains, locus YLR027C, strain aat2, stronger effect = lower value 0.977 | S. cerevisiae deletion strains, locus YLR039C, strain RIC1, stronger effect = lower value 0.905 | S. cerevisiae deletion strains, locus YLR058C, strain SHM2, stronger effect = lower value 0.988 | S. cerevisiae deletion strains, locus YLR102C, strain apc9, stronger effect = lower value 0.973 | S. cerevisiae deletion strains, locus YLR113W, strain HOG1, stronger effect = lower value 0.945 | S. cerevisiae deletion strains, locus YLR221C, strain rsa3, stronger effect = lower value 0.983 | S. cerevisiae deletion strains, locus YLR258W, strain gsy2, stronger effect = lower value 0.997 | S. cerevisiae deletion strains, locus YLR262C, strain YPT6 (second series), stronger effect = lower value 0.944 | S. cerevisiae deletion strains, locus YLR262C, strain YPT6, stronger effect = lower value 0.951 | S. cerevisiae deletion strains, locus YLR268W, strain sec22, stronger effect = lower value 0.98 | S. cerevisiae deletion strains, locus YLR320W, strain mms22, stronger effect = lower value 0.982 | S. cerevisiae deletion strains, locus YLR330W, strain CHS5, stronger effect = lower value 0.975 | S. cerevisiae deletion strains, locus YLR342W, strain FKS1 (second series), stronger effect = lower value 0.995 | S. cerevisiae deletion strains, locus YLR342W, strain FKS1, stronger effect = lower value 0.983 | S. cerevisiae deletion strains, locus YLR357W, strain rsc2, stronger effect = lower value 0.933 | S. cerevisiae deletion strains, locus YLR370C, strain arc18, stronger effect = lower value 0.966 | S. cerevisiae deletion strains, locus YLR371W, strain rom2, stronger effect = lower value 0.977 | S. cerevisiae deletion strains, locus YLR384C, strain iki3, stronger effect = lower value 0.987 | S. cerevisiae deletion strains, locus YLR418C, strain cdc73, stronger effect = lower value 0.978 | S. cerevisiae deletion strains, locus YML016C, strain PPZ1, stronger effect = lower value 0.983 | S. cerevisiae deletion strains, locus YML032C, strain rad52, stronger effect = lower value 0.982 | S. cerevisiae deletion strains, locus YML120C, strain ndi1, stronger effect = lower value 0.992 | S. cerevisiae deletion strains, locus YML124C, strain tub3, stronger effect = lower value 0.973 | S. cerevisiae deletion strains, locus YMR058W, strain fet3, stronger effect = lower value 0.973 | S. cerevisiae deletion strains, locus YMR078C, strain ctf18, stronger effect = lower value 0.98 | S. cerevisiae deletion strains, locus YMR125W, strain sto1, stronger effect = lower value 0.99 | S. cerevisiae deletion strains, locus YMR129W, stronger effect = lower value 0.977 | S. cerevisiae deletion strains, locus YMR205C, strain PFK2, stronger effect = lower value 0.97 | S. cerevisiae deletion strains, locus YMR223W, strain ubp8, stronger effect = lower value 0.986 | S. cerevisiae deletion strains, locus YMR231W, strain pep5, stronger effect = lower value 0.99 | S. cerevisiae deletion strains, locus YMR263W, strain SAP30, stronger effect = lower value 0.981 | S. cerevisiae deletion strains, locus YMR307W, strain GAS1, stronger effect = lower value 1.07 | S. cerevisiae deletion strains, locus YNL067W, strain RPL9B, stronger effect = lower value 0.988 | S. cerevisiae deletion strains, locus YNL071W, strain lat1, stronger effect = lower value 0.993 | S. cerevisiae deletion strains, locus YNL128W, strain TEP1, stronger effect = lower value 0.97 | S. cerevisiae deletion strains, locus YNL153C, strain GIM3, stronger effect = lower value 0.986 | S. cerevisiae deletion strains, locus YNL183C, strain NPR1, stronger effect = lower value 0.938 | S. cerevisiae deletion strains, locus YNL209W, strain ssb2, stronger effect = lower value 0.989 | S. cerevisiae deletion strains, locus YNL233W, strain BNI4, stronger effect = lower value 0.986 | S. cerevisiae deletion strains, locus YNL248C, strain rpa49, stronger effect = lower value 0.993 | S. cerevisiae deletion strains, locus YNL250W, strain rad50, stronger effect = lower value 0.952 | S. cerevisiae deletion strains, locus YNL271C, strain bni1, stronger effect = lower value 0.976 | S. cerevisiae deletion strains, locus YNL298W, strain CLA4, stronger effect = lower value 0.986 | S. cerevisiae deletion strains, locus YNL307C, strain MCK1, stronger effect = lower value 0.981 | S. cerevisiae deletion strains, locus YNL322C, strain KRE1 (second series), stronger effect = lower value 0.992 | S. cerevisiae deletion strains, locus YNL322C, strain KRE1, stronger effect = lower value 0.978 | S. cerevisiae deletion strains, locus YNR049C, strain mso1, stronger effect = lower value 0.971 | S. cerevisiae deletion strains, locus YNR052C, strain pop2, stronger effect = lower value 1 | S. cerevisiae deletion strains, locus YOL006C, strain TOP1, stronger effect = lower value 1.02 | S. cerevisiae deletion strains, locus YOL012C, strain htz1 0.94 | S. cerevisiae deletion strains, locus YOL147C, strain pex11, stronger effect = lower value 0.969 | S. cerevisiae deletion strains, locus YOR001W, strain rrp6, stronger effect = lower value 0.997 | S. cerevisiae deletion strains, locus YOR061W, strain CKA2, stronger effect = lower value 0.98 | S. cerevisiae deletion strains, locus YOR069W, strain VPS5, stronger effect = lower value 0.983 | S. cerevisiae deletion strains, locus YOR070C, strain gyp1, stronger effect = lower value 0.985 | S. cerevisiae deletion strains, locus YOR080W, strain dia2, stronger effect = lower value 0.974 | S. cerevisiae deletion strains, locus YOR083W, strain WHI5, stronger effect = lower value 0.995 | S. cerevisiae deletion strains, locus YOR106W, strain vam3, stronger effect = lower value 1.07 | S. cerevisiae deletion strains, locus YOR136W, strain idh2, stronger effect = lower value 0.987 | S. cerevisiae deletion strains, locus YOR144C, strain elg1, stronger effect = lower value 0.979 | S. cerevisiae deletion strains, locus YOR184W, strain ser1, stronger effect = lower value 0.995 | S. cerevisiae deletion strains, locus YOR231W, strain MKK1, stronger effect = lower value 0.981 | S. cerevisiae deletion strains, locus YOR265W, strain rbl2, stronger effect = lower value 0.971 | S. cerevisiae deletion strains, locus YOR270C, strain vph1, stronger effect = lower value 1.07 | S. cerevisiae deletion strains, locus YOR290C, strain snf2, stronger effect = lower value 0.977 | S. cerevisiae deletion strains, locus YOR316C, strain cot1, stronger effect = lower value 0.976 | S. cerevisiae deletion strains, locus YPL051W, strain arl3, stronger effect = lower value 0.985 | S. cerevisiae deletion strains, locus YPL055C, strain LGE1, stronger effect = lower value 1 | S. cerevisiae deletion strains, locus YPL078C, strain atp4, stronger effect = lower value 0.984 | S. cerevisiae deletion strains, locus YPL106C, strain sse1, stronger effect = lower value 0.941 | S. cerevisiae deletion strains, locus YPL240C, strain hsp82, stronger effect = lower value 0.99 | S. cerevisiae deletion strains, locus YPL241C, strain CIN2, stronger effect = lower value 0.988 | S. cerevisiae deletion strains, locus YPL256C, strain CLN2, stronger effect = lower value 0.99 | S. cerevisiae deletion strains, locus YPR119W, strain clb2, stronger effect = lower value 0.988 | S. cerevisiae deletion strains, locus YPR141C, strain kar3, stronger effect = lower value 0.938 | S. cerevisiae deletion strains, locus YPR163C, strain tif3, stronger effect = lower value 0.975 | S. cerevisiae deletion strains, locus YPR167C, strain met16, stronger effect = lower value 0.97 | S. cerevisiae deletion strains, strain wtn01, stronger effect = lower value 0.975 | S. cerevisiae strains, strain wild type, stronger effect = lower value 0.983
